Results reported in PubChem BioAssay AID1159580 (chemical genetic matrix, 2015).
Screen size: about 5,500 compounds; about 2,000 (36%) were called active. Another 18% or so got no clear call; they are omitted. No stated cut-off is given here; in the data, active means normalized growth mostly below about 0.91 (no sharp cut-off); inconclusive means no clear call, values can overlap the other calls; inactive means mostly above about 0.92. Some of the results follow.

Test: chemical genetic growth profiling, strain panel (AID 1159580);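 further: tested at 20 µM; growth read once vehicle control cultures reached saturation at 30 °C; 1 = growth at the plate median or of vehicle wells; lower values mean less growth of the strain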
Settings: S. cerevisiae deletion strains, growth OD

Measured: normalized growth

CC(=O)N[C@H](C(=O)O)C(C)(C)SN=O
inactive: locus YAL013W, strain DEP1, active compounds read low 1.01 | locus YAL040C, strain CLN3, active compounds read low 1.01 | locus YCL061C, strain MRC1 (second series), active compounds read low 1.01 | locus YDR363W, strain ESC2, active compounds read low 0.989 | locus YER002W, strain NOP16, active compounds read low 1.01 | locus YGR078C, strain PAC10, active compounds read low 1.02 | locus YGR229C, strain SMI1, active compounds read low 1 | locus YMR307W, strain GAS1, active compounds read low 0.987 | locus YNL128W, strain TEP1, active compounds read low 0.998 | locus YNL153C, strain GIM3, active compounds read low 1.02 | locus YNL175C, strain NOP13, active compounds read low 1.01 | locus YNL197C, strain WHI3, active compounds read low 1.01 | locus YNL224C, strain SQS1, active compounds read low 1.02 | locus YNL322C, strain KRE1, active compounds read low 1.01 | locus YOR083W, strain WHI5 (second series), active compounds read low 1.02 | locus YPL241C, strain CIN2, active compounds read low 1.01

CC(=O)O[C@H]1CC2CCC3C(CC[C@@]4(C)C3C[C@H]([N+]3(C)CCCCC3)[C@@H]4OC(C)=O)[C@@]2(C)C[C@@H]1N1CCCCC1 (stereo partly specified)
inactive: locus YAL021C, strain ccr4, active compounds read low 1.02 | locus YAL026C, strain drs2, active compounds read low 1.03 | locus YAL030W, strain snc1, active compounds read low 1.03 | locus YBL061C, strain skt5, active compounds read low 1.02 | locus YBR009C, strain hhf1, active compounds read low 1.03 | locus YBR023C, strain chs3, active compounds read low 1.02 | locus YBR171W, strain sec66, active compounds read low 1.04 | locus YBR231C, strain swc5, active compounds read low 1.03 | locus YBR279W, strain paf1, active compounds read low 1.03 | locus YCL011C, strain gbp2, active compounds read low 1.03 | locus YCL016C, strain dcc1, active compounds read low 1.02 | locus YCL061C, strain MRC1, active compounds read low 1.02 | locus YCL069W, strain vba3, active compounds read low 1.02 | locus YCR088W, strain abp1, active compounds read low 1.02 | locus YDL005C, strain med2, active compounds read low 1.03 | locus YDL040C, strain nat1, active compounds read low 1.01 | locus YDR001C, strain nth1, active compounds read low 1.02 | locus YDR069C, strain doa4, active compounds read low 1.02 | locus YDR137W, strain rgp1, active compounds read low 1.07 | locus YDR159W, strain sac3, active compounds read low 1.03 | locus YDR195W, strain ref2 1.03 | locus YDR297W, strain sur2, active compounds read low 1.02 | locus YDR334W, strain swr1, active compounds read low 1.02 | locus YDR335W, strain msn5, active compounds read low 1.02 | locus YDR392W, strain spt3, active compounds read low 0.868 | locus YEL003W, strain gim4, active compounds read low 1.02 | locus YEL037C, strain rad23, active compounds read low 1.02 | locus YEL061C, strain CIN8 (second series), active compounds read low 1.03 | locus YER015W, strain faa2, active compounds read low 1.02 | locus YER016W, strain bim1, active compounds read low 1.02 | locus YER111C, strain swi4, active compounds read low 1.01 | locus YER155C, strain BEM2 (second series), active compounds read low 1.03 | locus YFR010W, strain ubp6, active compounds read low 1.01 | locus YGL167C, strain pmr1, active compounds read low 1.04 | locus YGL173C, strain kem1, active compounds read low 1.03 | locus YGL227W, strain vid30, active compounds read low 1.02 | locus YGL240W, strain doc1, active compounds read low 1.04 | locus YGL253W, strain hxk2, active compounds read low 1.01 | locus YHR013C, strain ard1, active compounds read low 1.01 | locus YHR027C, strain rpn1, active compounds read low 1.02 | locus YHR030C, strain SLT2, active compounds read low 1.05 | locus YHR079C, strain IRE1, active compounds read low 1.03 | locus YHR142W, strain chs7, active compounds read low 1.02 | locus YJL092W, strain hpr5, active compounds read low 1.01 | locus YJL095W, strain BCK1 (second series), active compounds read low 1.02 | locus YJL095W, strain BCK1, active compounds read low 0.993 | locus YJL115W, strain asf1, active compounds read low 1.02 | locus YJL129C, strain trk1, active compounds read low 1.03 | locus YJL154C, strain vps35, active compounds read low 1.02 | locus YJL164C, strain tpk1, active compounds read low 1 | locus YJL166W, strain qcr8, active compounds read low 1.03 | locus YJL187C, strain SWE1, active compounds read low 1.03 | locus YJR066W, strain TOR1, active compounds read low 0.979 | locus YKL160W, strain elf1, active compounds read low 1.03 | locus YKR026C, strain gcn3, active compounds read low 0.998 | locus YKR091W, strain srl3, active compounds read low 1.03 | locus YLL001W, strain dnm1, active compounds read low 1.01 | locus YLL026W, active compounds read low 1.02 | locus YLL041C, strain sdh2, active compounds read low 1.02 | locus YLR027C, strain aat2, active compounds read low 1.02 | locus YLR113W, strain HOG1, active compounds read low 0.99 | locus YLR221C, strain rsa3, active compounds read low 1.01 | locus YLR258W, strain gsy2, active compounds read low 1.02 | locus YLR262C, strain YPT6 (second series), active compounds read low 1.04 | locus YLR320W, strain mms22, active compounds read low 1.02 | locus YLR342W, strain FKS1, active compounds read low 1.02 | locus YLR357W, strain rsc2, active compounds read low 1.04 | locus YLR370C, strain arc18, active compounds read low 1.02 | locus YLR384C, strain iki3, active compounds read low 1.03 | locus YML120C, strain ndi1, active compounds read low 1.02 | locus YMR058W, strain fet3, active compounds read low 1.03 | locus YMR125W, strain sto1, active compounds read low 1.05 | locus YMR129W, active compounds read low 1.02 | locus YMR205C, strain PFK2, active compounds read low 1.05 | locus YMR231W, strain pep5, active compounds read low 1.02 | locus YNL071W, strain lat1, active compounds read low 1.01 | locus YNL183C, strain NPR1, active compounds read low 0.965 | locus YNL209W, strain ssb2, active compounds read low 1.02 | locus YNL248C, strain rpa49, active compounds read low 1.01 | locus YNL322C, strain KRE1 (second series), active compounds read low 1.02 | locus YNR049C, strain mso1, active compounds read low 1.01 | locus YOR001W, strain rrp6, active compounds read low 1.02 | locus YOR070C, strain gyp1, active compounds read low 1.01 | locus YOR080W, strain dia2, active compounds read low 1.04 | locus YOR083W, strain WHI5, active compounds read low 1.02 | locus YOR106W, strain vam3, active compounds read low 1.02 | locus YOR231W, strain MKK1, active compounds read low 1.04 | locus YOR265W, strain rbl2, active compounds read low 1.02 | locus YOR270C, strain vph1, active compounds read low 1.04 | locus YOR290C, strain snf2, active compounds read low 1.03 | locus YPL051W, strain arl3, active compounds read low 1.01 | locus YPL078C, strain atp4, active compounds read low 1.02 | locus YPL106C, strain sse1, active compounds read low 1.02 | locus YPL240C, strain hsp82, active compounds read low 1.01 | locus YPL256C, strain CLN2, active compounds read low 1.04
